Pyk2 oligo antag: antagonists of human Pyk2 oligomerization; z-score (the deposit names both 25 µM and 10 µM); Q293 cells, Pyk2 FERM NanoBiT luminescence; active compounds read low; 99,000 tested, 0.83% active;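 active = Z-score of -3 or lower, scaled per plate to the spread of control and sample wells; inactive = z-score above -3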;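 note: negative z-score means lost luminescence so less FERM oligomerization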
CYP2C19 inhib: blocks human cytochrome P450 2C19 | CYP2C19 Supersomes, luciferin-H EGE luminescence, 30 min | 96,000 tested, 21% active | inhibition, % at 5 µM;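 active = CYP2C19 inhibition above a set limit at 5 µM in the primary screen, cut at about 50% in these data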;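 note: plate controls were negative control wells for no effect and 2.5 mM tranylcypromine positive control for full effect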
CYP2C19 activ: increases human CYP2C19 enzyme activity | P33261 | AID 1025 | 96,000 tested, under 10 active | activation factor at 5 µM | recombinant CYP2C19, luciferin-H EGE luminescence; active compounds read high; 0 = fully inhibited enzyme, 1 = untreated enzyme;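 active = activation factor of at least 2 at 5 µM in the primary screen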;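 note: 0 = wells with 2.5 mM tranylcypromine and 1 = vehicle-only wells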
Cav32 inh: human Cav3.2 channel inhibition, primary screen; AID 449739; O95180; Cav3.2-expressing cells, Fluo-4 calcium fluorescence FDSS; active compounds read low; 100,000 tested, 4% active; B-score at 10 µM;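 active = single-dose well whose peak fluorescence ratio is a statistical outlier from its plate by either plate-standardised score or position-corrected B-score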
CYP2C9 inh: inhibitors of human CYP2C9; P11712; AID 777; CYP2C9 Supersomes, luciferin-H conversion, luminescence; 96,000 tested, 20% active; inhibition, % at 5 µM;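 active = blocking of liver enzyme CYP2C9 beyond about 50% at 5 µM, limit read from the data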
CYP2C9 activ: CYP2C9 (human) activation. P11712. recombinant CYP2C9, luciferin-H conversion, luminescence; active compounds read high; factor 1 = untreated enzyme, 0 = blocked. activation factor at 5 µM. 96,000 tested, 1.4% active. AID 1024;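 active = activation factor of 2 or more for CYP2C9 at a 5 µM dose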;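 note: 0 = sulfaphenazole-blocked wells and 1 = vehicle-only wells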
Starred values were filed as active, the others as inactive; . = no result given. Most compounds without a hit are left out; they make up all but 27% or so of the library.

SMILES	Pyk2 oligo antag	CYP2C19 inhib	CYP2C19 activ	Cav32 inh	CYP2C9 inh	CYP2C9 activ
Cc1cc(NC(=O)c2cn(C3CCCCC3)c(=O)c3c2c2ccccc2n3C)no1	.	60*	0.4	0.069	84*	0.2
CC(C)N1CC(O)=C(c2nc3ccccc3[nH]2)C1=N	0.12	54*	0.5	1	-2	1
Cc1cccc(NC(=O)N(Cc2nc3ccccc3c(=O)[nH]2)C2CCCC2)c1	0.08	1	1	-1	.	.
CCC(C)N(C(=O)COC(=O)Cc1n[nH]c(=O)c2ccccc12)C1CCS(=O)(=O)C1 (centres undefined)	0.71	-3	1	1.7	7	0.9
CCCn1c(CN2CCN(c3cccc(Cl)c3)CC2)nc2c1c(=O)n(C)c(=O)n2C	.	25	0.8	-4.8*	42	0.6
Clc1ccc(OCc2nn3c(-c4ccncc4)nnc3s2)cc1	-1.5	92*	0.1	.	69*	0.3
Cc1c(NC(=O)CSc2nnc(-c3cccc(Cl)c3)o2)c(=O)n(-c2ccccc2)n1C	-0.2	0	1	.	32	0.7
CC(C(=O)Nc1ccccc1Sc1ccccc1)N(c1ccccc1)S(C)(=O)=O (centres undefined)	-1.3	41	0.6	.	54*	0.5
C=CCNc1nc2c(c(=O)n(C)c(=O)n2C)n1CC(=C)C	.	.	.	0.058	.	.
FCCCOc1ccc(/C=N/OCc2ccc(Cl)cc2)cc1	0.06	7	0.9	-0.56	10	0.9
Cc1cccc2cc(C#N)c(SCC(=O)N3CC(=O)Nc4ccccc43)nc12	-3.1*	4	1	-1.4	48	0.5
CCOC(=O)N1CCC(NC(=O)CCc2c(C)nc3ncnn3c2C)CC1	0.36	3	1	-0.087	24	0.8
CCCc1[nH]n(-c2nc3ccccc3s2)c(=O)c1C=NCCN1CCOCC1	0.47	-14	1.1	0.69	10	0.9
Fc1ccc(-c2nnn(Cc3nc4ccccc4s3)n2)cc1	-0.46	89*	0.1	-0.32	33	0.7
COc1cccc(CN(CC(=O)NC2CCCC2)C(=O)CCC(=O)Nc2cc(C)on2)c1	0.96	51*	0.5	.	78*	0.2
COc1cccc(NC(=O)c2nn(C)cc2Br)c1	0.17	.	.	0.17	.	.
O=c1c(-c2nc3ccccc3s2)cccn1Cc1ccc(Cl)c(Cl)c1	-0.62	-13	1.1	.	74*	0.3
CC(=O)N/C(=C\c1ccccc1Cl)C(=O)O	-0.5	.	.	-0.12	.	.
CCCc1nc2sc3c(SCC(=O)NCc4ccco4)ncnc3c2c2c1CCC2	-0.22	0	1	0.51	43	0.6
CCn1c(SCC(=O)NCc2ccc3c(c2)OCO3)nnc1-c1c[nH]c2ccccc12	-0.47	.	.	-0.68	.	.
CCCCN=Cc1sc2ccc(OCC)cc2c1O	0.63	94*	0.1	-0.98	-9	1.1
CCn1c(=O)c2c(nc(SCC(=O)NCC3CCCO3)n2C)n(C)c1=O (centres undefined)	0.39	-4	1	-2.5	-12	1.1
Cc1cc(CNC(=O)C2(C(F)(F)F)CC(CCCO)CCCO2)nn1C (centres undefined)	.	.	.	-0.022	.	.
O=C(CSc1nc(Nc2ccccc2)nc(N2CCOCC2)n1)Nc1ccccc1Cl	-2.6	95*	0	-0.25	97*	0
CCOC(=O)C1CCCN(C(=O)c2cc(Nc3ccc(OC)cc3)nc3ccccc23)C1 (centres undefined)	-1.3	20	0.8	-5.5*	77*	0.2
SMILES	Pyk2 oligo antag	CYP2C19 inhib	CYP2C19 activ	Cav32 inh	CYP2C9 inh	CYP2C9 activ
COc1ccc(N(C(C)C(=O)N/N=C/c2ccc(OC(C)C)cc2)S(C)(=O)=O)cc1 (centres undefined)	-0.74	22	0.8	-0.61	10	0.9
CC1(C)Cc2cccc(OCC(=O)Nc3cc(C(F)(F)F)ccc3N3CCOCC3)c2O1	-2.4	19	0.8	-1.8	51*	0.5
COc1ccc(S(=O)(=O)N(C)C2CCN(C)CC2)cc1	.	20	0.8	0.89	0	1
O=C(CSc1nc(-c2ccco2)cc(C(F)(F)F)n1)NCCCn1ccnc1	.	91*	0.1	1.6	96*	0
CCOc1ccc(C2SCC(=O)N2c2c(C)n(C)n(-c3ccccc3)c2=O)cc1 (centres undefined)	-0.38	67*	0.3	0.027	71*	0.3
COc1ccc(S(=O)(=O)CCc2nc3ccccc3s2)cc1	-1.1	76*	0.2	0.14	9	0.9
CC(=O)Nc1ccc(S(=O)(=O)N2CCN(C(=O)N3CCCCCC3)CC2)cc1	0.05	23	0.8	0.44	51*	0.5
Cn1c(=O)nc2n(Cc3ccccc3)c3cccc(Cl)c3cc-2c1=O	0.53	.	.	.	.	.
CCN1C(=O)/C(=C/c2ccc(C)s2)NC1=S	-0.22	38	0.6	-0.1	59*	0.4
CCN=C1SC(CC(=O)Nc2ccc(N3CCOCC3)cc2)C(=O)N1CC (centres undefined)	-0.76	16	0.8	0.68	14	0.9
COC(=O)c1ccc(NC(=O)C2CCCCC2C(=O)O)cc1 (centres undefined)	-0.22	19	0.8	0.84	3	1
CCOc1ccc(CCNC(=O)C2CCC(=O)N2C2CCCCC2)cc1OCC (centres undefined)	-0.23	64*	0.4	1.3	20	0.8
CCn1c(=S)[nH]c2cc(S(=O)(=O)N3CCCCC3)ccc21	-0.15	45	0.6	0.081	51*	0.5
COc1ccc(CC(=O)Nc2ccc(S(=O)(=O)N(C)C)cc2)cc1OC	0.58	0	1	-0.36	11	0.9
COc1ccc(/C=N/n2cncn2)cc1COc1ccc(NC(C)=O)cc1	0.88	61*	0.4	-0.021	69*	0.3
COc1ccc(-n2nc(C(=O)NCC(=O)NCc3ccc(F)cc3)c3ccccc3c2=O)c(OC)c1	0.63	20	0.8	0.59	51*	0.5
Cc1oc2ccc(O)c(CN3CCOCC3)c2c1C(=O)c1ccc(Cl)cc1	-1.6	59*	0.4	-4.4*	52*	0.5
Cc1ccc(C2=C/C(=C/c3cccs3)C(=O)O2)cc1	-0.18	.	.	.	.	.
COc1cc(OC)c(OC)cc1/C=N/NC(=S)NCC1CCCO1 (centres undefined)	-0.55	5	1	0.087	65*	0.3
Cc1ccccc1OCCCC(=O)Nc1ccccc1C(F)(F)F	-0.37	32	0.7	-1.6	-122	2.2*
Cc1ccc(C(=O)N(CC(=O)NC2CCCC2)Cc2cccs2)s1	-0.26	74*	0.3	0.29	88*	0.1
O=[N+]([O-])c1ccc(N2CCN(S(=O)(=O)c3ccccc3[N+](=O)[O-])CC2)cc1N1CCc2ccccc2C1	0.44	.	.	.	.	.
Cc1ccc(N=C2N=C(N)c3ccccc32)c(C)c1	-0.66	5	1	-0.1	58*	0.4
CCN(Cc1ccccc1)C(=O)CSc1nc(C)cc(C)c1C#N	.	62*	0.4	-4.1*	-60	1.6
CCN(CC)S(=O)(=O)c1ccc(NC(=O)c2ccccc2N(C)S(C)(=O)=O)cc1	-0.28	6	0.9	1	61*	0.4

Screening data (PubChem BioAssay)
